Compounds with a hit are over-represented: about 1.2% of the library has one in this group of screens.
NOD2 RIPK2 PPI = NOD2-RIPK2 binding disruptors in cells, primary screen, fluorescence, CHO cells, BLA complementation; CCF4 ratio; inhibition, % at 4.98 µM; hit rate 0.38% among 360,000; Receptor-interacting serine/threonine-protein kinase 2 (Homo sapiens), O43353; AID 624267, 2012; in the data active means inhibition above about 21%
GC-B act = human GC-B receptor activators, primary screen, HEK293 GC-B cells, cGMP TR-FRET, EC30 CNP; Atrial natriuretic peptide receptor 2 (Homo sapiens), P20594; 0% at EC30 CNP, 100% saturating CNP; activation, % at 10 µM; hit rate 0.11% among 370,000;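 active means activation at 10 µM reaching about 35% in either raw or pattern-adjusted values, limit read from the data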
Target sequence (P20594 whole entry, looked up): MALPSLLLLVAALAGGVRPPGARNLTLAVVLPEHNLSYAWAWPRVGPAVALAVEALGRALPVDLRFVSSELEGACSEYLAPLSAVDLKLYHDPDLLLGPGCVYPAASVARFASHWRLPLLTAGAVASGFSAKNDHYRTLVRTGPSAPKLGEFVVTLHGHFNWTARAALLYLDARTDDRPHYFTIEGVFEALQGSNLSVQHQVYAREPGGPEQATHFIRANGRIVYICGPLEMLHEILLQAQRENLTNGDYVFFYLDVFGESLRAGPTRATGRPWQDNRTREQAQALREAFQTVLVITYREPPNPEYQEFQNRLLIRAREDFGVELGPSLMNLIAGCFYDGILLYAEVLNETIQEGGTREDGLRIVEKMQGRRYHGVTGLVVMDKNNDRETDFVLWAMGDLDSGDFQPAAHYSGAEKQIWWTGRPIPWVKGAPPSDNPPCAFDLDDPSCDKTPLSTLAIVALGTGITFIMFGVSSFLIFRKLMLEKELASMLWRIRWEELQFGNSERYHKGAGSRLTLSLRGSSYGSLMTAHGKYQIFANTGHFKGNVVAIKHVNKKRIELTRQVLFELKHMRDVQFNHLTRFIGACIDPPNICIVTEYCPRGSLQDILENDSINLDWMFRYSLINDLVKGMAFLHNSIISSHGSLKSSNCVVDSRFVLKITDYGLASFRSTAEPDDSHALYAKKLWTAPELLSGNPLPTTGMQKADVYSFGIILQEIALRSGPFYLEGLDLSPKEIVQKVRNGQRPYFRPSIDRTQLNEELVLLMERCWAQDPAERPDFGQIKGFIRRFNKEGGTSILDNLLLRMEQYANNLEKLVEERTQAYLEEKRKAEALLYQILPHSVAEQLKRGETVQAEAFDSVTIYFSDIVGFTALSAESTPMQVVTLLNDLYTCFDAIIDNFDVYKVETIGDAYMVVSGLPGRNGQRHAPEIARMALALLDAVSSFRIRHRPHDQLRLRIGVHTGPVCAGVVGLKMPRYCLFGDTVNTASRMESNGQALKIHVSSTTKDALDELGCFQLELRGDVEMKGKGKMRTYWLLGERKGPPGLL
Neddylation inh = inhibitors of cullin neddylation, primary screen, biochemical, TR-FRET, uHTS, NAE and Ubc12 | inhibition, % at 25 µM | hit rate 0.58% among 360,000 | AID 651699, 2012; in the data active means inhibition above about 36%
TLR4-MyD88 BLA = inhibitors of TLR4-MyD88 association in cells, primary screen, cell-based, HeLa CL3-4, BLA complementation, FRET ratio. Toll-like receptor 4 (Homo sapiens) + Myeloid differentiation primary response protein …. HeLa CL3-4 TLR4/MyD88 BLA complementation. inhibition, % at 8.4 µM. hit rate 0.18% among 200,000. AID 861, 2007; in the data active means inhibition above about 25%
TLR9-MyD88 inh = inhibitors of TLR9-MyD88 association in cells, primary screen, cell-based, CHO, BLA complementation, fluorescence; Toll-like receptor 9 (Homo sapiens) + Myeloid differentiation primary response protein …; CCF4 FRET ratio; inhibition, % at 4.98 µM; hit rate 0.21% among 340,000; AID 504734, 2011;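 active means inhibition above the mean over all tested compounds plus 3 SD, cut at about 21% in these data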
GC-A act = GC-A stimulated cGMP production enhancers – HEK293 GC-A cells, cGMP TR-FRET, EC30 ANP, primary screen; activation, % at 10 µM; hit rate 0.14% among 370,000; 0% at EC30 ANP, 100% saturating ANP; AID 1671463, 2021; in the data active means activation above about 40%
Numbers stand for hits.

For CC1(C)Cc2c(C#N)c(NCCc3ccccc3)nc(-c3ccco3)c2CO1 the results were NOD2 RIPK2 PPI inactive, GC-B act 48, TLR4-MyD88 BLA inactive, TLR9-MyD88 inh inactive and GC-A act inactive.
For Cc1ccc(-c2csc(N3CCN(c4cc5c(cc4Cl)nc(-c4ccncc4)n5CCN4CCCCC4)CC3)n2)cc1 the results were NOD2 RIPK2 PPI inactive, GC-B act inactive, TLR9-MyD88 inh inactive and GC-A act inactive.
OC[C@@H]1CN(Cc2ccco2)C[C@H](n2cnc3c(Nc4ccccc4)ncnc32)O1 was read as NOD2 RIPK2 PPI inactive, GC-B act inactive, Neddylation inh 42.6 and GC-A act inactive.
For CC(C)(C)c1ccc2c(c1)OC(C(=O)N/N=C/c1ccc[nH]1)CO2 (configuration not stated) the results were GC-B act inactive and GC-A act inactive.
For CCOC(=O)Cc1c(C)nc2c(-c3ccccc3)c[nH]n2c1=O the results were NOD2 RIPK2 PPI inactive, GC-B act inactive, TLR4-MyD88 BLA inactive, TLR9-MyD88 inh inactive and GC-A act inactive.
CCCCN(C)C(=O)c1oc(=O)c2ccccc2c1-c1ccc(C)cc1 was read as GC-B act inactive and GC-A act inactive.
CN(C)CCn1c(SCc2ccccc2C#N)nc2c(sc3ccccc32)c1=O was read as NOD2 RIPK2 PPI inactive, GC-B act inactive, Neddylation inh 46.4, TLR9-MyD88 inh inactive and GC-A act inactive.
For COc1cccc(Nc2nc3ccccc3n3nnnc23)c1 the results were NOD2 RIPK2 PPI inactive, GC-B act inactive, Neddylation inh 44.4, TLR4-MyD88 BLA inactive, TLR9-MyD88 inh inactive and GC-A act inactive.
O=C(N/N=C/c1ccc(F)cc1)c1cc(-c2ccco2)nc2ccccc12 was read as NOD2 RIPK2 PPI inactive, GC-B act inactive, Neddylation inh 43, TLR4-MyD88 BLA inactive, TLR9-MyD88 inh inactive and GC-A act inactive.
Screening COc1ccc(S(=O)(=O)N2CCOCC2)cc1N=Nc1sc(N)nc1-c1ccccc1 returned NOD2 RIPK2 PPI inactive, GC-B act 45, Neddylation inh inactive, TLR4-MyD88 BLA inactive, TLR9-MyD88 inh inactive and GC-A act 55.
COc1ccc(C2Nc3ccccc3C(=O)N2Cc2cccnc2)cc1COc1c(C)cccc1C (configuration not stated) was read as GC-B act inactive and GC-A act inactive.
`CCc1ccc(-c2cn3nc(C)c(C)nc3n2)cc1` gave NOD2 RIPK2 PPI inactive, GC-B act inactive, TLR4-MyD88 BLA 27, TLR9-MyD88 inh inactive and GC-A act inactive.
C/C=C/c1cccc(-c2nc(C(=O)N3CCCCC3)cc3c2[C@@H](CCO)N(C(=O)NC(C)C)C3)c1 was read as NOD2 RIPK2 PPI inactive, GC-B act inactive, Neddylation inh inactive and GC-A act inactive.
Screening CCOc1cc(/C=C(/C#N)c2ccc(F)cc2)ccc1OCc1ccc(C(=O)O)o1 returned NOD2 RIPK2 PPI inactive, GC-B act inactive, Neddylation inh inactive, TLR4-MyD88 BLA inactive, TLR9-MyD88 inh inactive and GC-A act inactive.
`CC(C)(C)OC(=O)NCc1cc2c(cc1/C=C/S(=O)(=O)NCc1ccc(F)cc1)OCO2` gave GC-B act inactive and GC-A act inactive.
Screening COc1ccc(CNC2CCCCC2C)c(OC)c1 (configuration not stated) returned NOD2 RIPK2 PPI inactive, GC-B act inactive, Neddylation inh 43, TLR4-MyD88 BLA inactive, TLR9-MyD88 inh inactive and GC-A act inactive.
`Cc1cccc(C)c1C(O)c1ncc(-c2ccc(F)cc2)[nH]1` (configuration not stated) gave NOD2 RIPK2 PPI inactive and Neddylation inh inactive.
O=C1c2ccccc2C(Nc2ccc3c(c2)OCO3)N1Cc1ccco1 (configuration not stated) was read as NOD2 RIPK2 PPI inactive, GC-B act inactive, Neddylation inh inactive, TLR4-MyD88 BLA inactive, TLR9-MyD88 inh inactive and GC-A act 41.
Screening COc1ccc(-c2n[nH]c(=S)n2-c2cc(OC)ccc2OC)cc1 returned NOD2 RIPK2 PPI inactive, GC-B act inactive, Neddylation inh inactive, TLR9-MyD88 inh inactive and GC-A act inactive.
Screening C=CCN1C[C@@H](COCc2ccccc2)Oc2cc(F)ccc2S1(=O)=O returned GC-B act inactive and GC-A act inactive.
`CCN(CC)C(=O)CC[C@H]1CC[C@]2(CCCN(S(=O)(=O)c3ccccc3)C2)O1` gave GC-B act inactive and GC-A act inactive.
`Cc1ccc(C(=O)Nc2nnc(S(=O)(=O)Nc3ccccc3C)s2)cc1C` gave NOD2 RIPK2 PPI inactive, GC-B act inactive, Neddylation inh inactive, TLR9-MyD88 inh inactive and GC-A act inactive.
Screening O=C(O)CCc1ccc(-c2ccc(Br)cc2)o1 returned NOD2 RIPK2 PPI inactive, GC-B act inactive, Neddylation inh inactive, TLR4-MyD88 BLA inactive, TLR9-MyD88 inh inactive and GC-A act 44.1.
Screening COc1ccc2oc(C(=O)OCC(=O)N(C)c3ccccc3)c(C)c2c1 returned NOD2 RIPK2 PPI inactive, GC-B act inactive, Neddylation inh 55, TLR9-MyD88 inh inactive and GC-A act inactive.
Screening C#CCN1CC(N(C)CCOC(=O)c2cc(C)cc(C)c2)CS1(=O)=O (configuration not stated) returned GC-B act inactive and GC-A act inactive.
For COc1ccc(OC)c2c1C(=O)c1ccccc1C2=O the results were GC-B act inactive, TLR4-MyD88 BLA inactive and GC-A act inactive.
For c1ccc(C[n+]2cccc3c4ccccc4ccc32)cc1 the results were NOD2 RIPK2 PPI inactive, GC-B act inactive, Neddylation inh 60, TLR4-MyD88 BLA inactive, TLR9-MyD88 inh inactive and GC-A act inactive.
`CCCCNC(=O)C[C@H]1C[C@@]2(C(=O)OC)C(=C[C@H](C3CCCC3)O[C@@H]2C)N(CCc2ccc(OC)c(OC)c2)C1=O` gave GC-B act inactive and GC-A act inactive.

Screening data: PubChem, several laboratories
